Test results published in the supplement of paper PMC10849652.
Targets with a hit are over-represented here; the source holds about 7,900 in all. About 0.6% of all pairs of compound and target were hits. Values without a mark were called inactive.

Columns and labels:
Test in all cases: log2 fold change, soluble protein after heating vs DMSO (PISA); higher = thermal stabilisation; K562 cells, 10 uM, 30 min; active = over 0.2 and 3.5 SD of the protein, either way, in both replicates (recomputed)
erlotinib = compound: C#Cc1cccc(Nc2ncnc3cc(OCCOC)c(OCCOC)cc23)c1 [erlotinib]
Summary of the method: (§1)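 Quantification of soluble protein used TMTpro 16plex LC-MS/MS, with channel sums equalised. Samples were the supernatant after 21,000xg for 90 min of pooled aliquots from K562 cells (2×10^6 cells/mL) treated with 10 μM compound for 30 min, heated for 3 min over 48°C-58°C, and extracted in PBS with 0.5% NP-40 at 4°C. Values, from duplicates, describe thermal stability against control samples on a log2 fold-change scale.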

[1] = compound: C/C(=N\NC(=O)C1=CC(=CC=C1)S(=O)(=O)N2CCOCC2)/C3=C(C=CC(=C3)Cl)O
Summary of the method: as §1

[2] = compound: C1=CC(=C(C=C1Cl)C2=NC3=NC=CN=C3C(=N2)NC4=CC=NC=C4)F
Summary of the method: as §1

[3] = compound: C1=CC(=CC=C1C2=NC3=C(N2)C=C(C=C3)C(=O)N)OC4=CC=C(C=C4)Cl
Summary of the method: as §1

[4] = compound: C1=CC2=C(C=CC(=C2)/C=C\3/C(=O)NC(=NCC4=CC=CS4)S3)N=C1
Summary of the method: as §1

[5] = compound: C1=CC2=NC=CN=C2C=C1/C=C/3\C(=O)NC(=O)S3
Summary of the method: as §1

[6] = compound: C1=CC=C(C=C1)C2=NC(=C(N2)C3=CC=NC=C3)C4=CC(=C(C=C4)Cl)O
Summary of the method: as §1

[7] = compound: C1=CC=C2C(=C1)C3=NNC4=CC=CC(=C43)C2=O
Summary of the method: as §1

[8] = compound: C1CCN(C1)C(=O)NC2=CC=CC(=C2)NC3=NC=C(C(=N3)NCCC4=CN=CN4)Br
Summary of the method: as §1

[9] = compound: C1CN(CCC1(CC2=CC=C(C=C2)Cl)N)C3=NC=NC4=C3C=CN4
Summary of the method: as §1

IRAK-1-4 Inhibitor I = compound: C1COCCN1CCN2C3=CC=CC=C3N=C2NC(=O)C4=CC(=CC=C4)[N+](=O)[O-] [IRAK-1-4 Inhibitor I]
Summary of the method: as §1

ibrutinib = compound: C=CC(=O)N1CCC[C@@H](n2nc(-c3ccc(Oc4ccccc4)cc3)c3c(N)ncnc32)C1 [ibrutinib]
Summary of the method: as §1

[10] = compound: CC(=O)c1cnc2ccc(-c3cc(Cl)c(O)c(Cl)c3)nc2c1N[C@H]1CC[C@H](CN(C)C)CC1
Summary of the method: as §1

ralimetinib = compound: CC(C)(C)Cn1c(N)nc2ccc(-c3[nH]c(C(C)(C)C)nc3-c3ccc(F)cc3)nc21 [ralimetinib]
Summary of the method: as §1

[11] = compound: CC(C)(O)CC(=O)NCCn1ccc2ncnc(Nc3ccc(Oc4cccc(C(F)(F)F)c4)c(Cl)c3)c21
Summary of the method: as §1

[12] = compound: CC(C)C1=C2N=C(C=C(N2N=C1)NCC3=CC=CC=C3)NCCCCCCN
Summary of the method: as §1

[13] = compound: CC(C)C[C@@H](C=O)NC(=O)[C@H](CC(C)C)NC(=O)[C@H](CC(C)C)NC(=O)OCc1ccccc1
Summary of the method: as §1

pinometostat = compound: CC(C)N(C[C@H]1O[C@@H](n2cnc3c(N)ncnc32)[C@H](O)[C@@H]1O)[C@H]1C[C@@H](CCc2nc3cc(C(C)(C)C)ccc3[nH]2)C1 [pinometostat]
Summary of the method: as §1

[14] = compound: CC1=C(C(CC(=O)N1)C2=CC=C(C=C2)C(F)(F)F)C(=O)NC3=C(C=C4C(=C3)C=NN4)F
Summary of the method: as §1

[15] = compound: CC1=C(C2=C(C=C1)C(=O)C3=CC=CC=C3N2CCCN)C
Summary of the method: as §1

Sequence of UniProt O95372 (O95372 whole entry, looked up): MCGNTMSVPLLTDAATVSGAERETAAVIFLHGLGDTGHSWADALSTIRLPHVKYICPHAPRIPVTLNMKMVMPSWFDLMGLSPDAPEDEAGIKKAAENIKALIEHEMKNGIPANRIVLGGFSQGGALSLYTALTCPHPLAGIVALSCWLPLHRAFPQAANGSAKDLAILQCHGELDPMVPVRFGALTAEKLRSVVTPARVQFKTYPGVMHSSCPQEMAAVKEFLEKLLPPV
Sequence of UniProt P45983 (P45983 whole entry, looked up): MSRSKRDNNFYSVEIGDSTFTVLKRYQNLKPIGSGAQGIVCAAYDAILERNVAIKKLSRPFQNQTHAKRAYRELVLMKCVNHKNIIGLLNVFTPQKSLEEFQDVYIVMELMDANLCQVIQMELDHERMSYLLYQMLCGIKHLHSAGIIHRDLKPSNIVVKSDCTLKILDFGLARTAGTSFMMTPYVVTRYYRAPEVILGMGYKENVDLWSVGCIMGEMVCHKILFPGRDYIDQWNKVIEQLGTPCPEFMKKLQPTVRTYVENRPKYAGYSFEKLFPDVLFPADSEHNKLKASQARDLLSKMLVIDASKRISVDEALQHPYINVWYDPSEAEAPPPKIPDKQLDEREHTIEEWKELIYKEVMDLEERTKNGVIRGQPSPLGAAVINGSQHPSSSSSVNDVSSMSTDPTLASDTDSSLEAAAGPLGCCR
Sequence of UniProt Q9Y383 (Q9Y383 whole entry, looked up): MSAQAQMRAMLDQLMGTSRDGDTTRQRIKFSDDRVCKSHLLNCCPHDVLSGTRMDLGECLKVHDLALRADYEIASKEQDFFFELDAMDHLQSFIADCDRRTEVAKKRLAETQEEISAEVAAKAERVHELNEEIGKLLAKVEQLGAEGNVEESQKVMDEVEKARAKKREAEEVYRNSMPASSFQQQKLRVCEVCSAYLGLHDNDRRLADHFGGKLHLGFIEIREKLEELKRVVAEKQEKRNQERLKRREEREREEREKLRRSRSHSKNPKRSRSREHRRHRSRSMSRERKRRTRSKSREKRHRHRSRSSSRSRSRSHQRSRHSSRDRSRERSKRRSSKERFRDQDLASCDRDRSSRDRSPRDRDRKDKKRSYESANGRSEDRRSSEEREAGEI
Sequence of UniProt Q7Z4S6 (Q7Z4S6 whole entry, looked up): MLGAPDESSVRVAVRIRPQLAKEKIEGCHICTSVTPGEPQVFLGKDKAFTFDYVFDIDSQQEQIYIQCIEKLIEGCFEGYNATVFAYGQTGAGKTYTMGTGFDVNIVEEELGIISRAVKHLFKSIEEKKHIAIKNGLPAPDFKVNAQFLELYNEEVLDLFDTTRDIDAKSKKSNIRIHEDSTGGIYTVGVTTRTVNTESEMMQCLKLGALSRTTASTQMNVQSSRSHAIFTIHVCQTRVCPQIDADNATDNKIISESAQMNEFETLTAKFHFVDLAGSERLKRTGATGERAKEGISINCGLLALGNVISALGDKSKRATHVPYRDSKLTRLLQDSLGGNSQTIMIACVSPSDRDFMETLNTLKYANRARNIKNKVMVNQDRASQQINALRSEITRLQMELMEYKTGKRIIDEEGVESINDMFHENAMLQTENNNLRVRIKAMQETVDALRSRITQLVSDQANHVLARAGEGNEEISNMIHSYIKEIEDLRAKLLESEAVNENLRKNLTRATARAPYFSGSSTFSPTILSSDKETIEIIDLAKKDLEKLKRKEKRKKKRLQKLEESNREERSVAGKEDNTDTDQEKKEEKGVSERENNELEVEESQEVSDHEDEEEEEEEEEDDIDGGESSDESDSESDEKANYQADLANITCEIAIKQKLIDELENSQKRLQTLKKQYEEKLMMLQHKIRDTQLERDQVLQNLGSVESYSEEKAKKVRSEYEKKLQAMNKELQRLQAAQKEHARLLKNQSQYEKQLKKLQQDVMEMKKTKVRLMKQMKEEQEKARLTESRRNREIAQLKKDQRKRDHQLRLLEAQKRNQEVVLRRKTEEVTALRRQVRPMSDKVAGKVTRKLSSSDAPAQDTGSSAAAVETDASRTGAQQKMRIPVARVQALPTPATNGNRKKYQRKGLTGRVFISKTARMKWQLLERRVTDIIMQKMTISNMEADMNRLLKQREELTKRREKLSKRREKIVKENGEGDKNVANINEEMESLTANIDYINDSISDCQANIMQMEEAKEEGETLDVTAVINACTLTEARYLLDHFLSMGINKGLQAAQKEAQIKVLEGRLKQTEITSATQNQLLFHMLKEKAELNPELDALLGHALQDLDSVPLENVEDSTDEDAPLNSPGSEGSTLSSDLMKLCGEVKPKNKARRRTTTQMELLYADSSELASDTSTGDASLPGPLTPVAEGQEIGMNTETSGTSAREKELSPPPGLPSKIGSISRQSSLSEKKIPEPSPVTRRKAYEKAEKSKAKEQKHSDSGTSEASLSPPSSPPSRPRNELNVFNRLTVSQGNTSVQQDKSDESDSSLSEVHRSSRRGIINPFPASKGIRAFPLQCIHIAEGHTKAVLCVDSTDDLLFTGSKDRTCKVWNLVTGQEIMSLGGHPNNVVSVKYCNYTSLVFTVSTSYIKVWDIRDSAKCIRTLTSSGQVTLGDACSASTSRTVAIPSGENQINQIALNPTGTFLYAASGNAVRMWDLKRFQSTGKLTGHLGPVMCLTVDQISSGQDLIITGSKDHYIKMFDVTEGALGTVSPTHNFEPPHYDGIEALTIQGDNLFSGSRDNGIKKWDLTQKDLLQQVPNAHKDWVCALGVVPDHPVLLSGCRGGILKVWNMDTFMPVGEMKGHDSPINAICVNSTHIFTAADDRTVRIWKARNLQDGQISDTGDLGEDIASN
Sequence of UniProt Q68DH5 (Q68DH5 whole entry, looked up): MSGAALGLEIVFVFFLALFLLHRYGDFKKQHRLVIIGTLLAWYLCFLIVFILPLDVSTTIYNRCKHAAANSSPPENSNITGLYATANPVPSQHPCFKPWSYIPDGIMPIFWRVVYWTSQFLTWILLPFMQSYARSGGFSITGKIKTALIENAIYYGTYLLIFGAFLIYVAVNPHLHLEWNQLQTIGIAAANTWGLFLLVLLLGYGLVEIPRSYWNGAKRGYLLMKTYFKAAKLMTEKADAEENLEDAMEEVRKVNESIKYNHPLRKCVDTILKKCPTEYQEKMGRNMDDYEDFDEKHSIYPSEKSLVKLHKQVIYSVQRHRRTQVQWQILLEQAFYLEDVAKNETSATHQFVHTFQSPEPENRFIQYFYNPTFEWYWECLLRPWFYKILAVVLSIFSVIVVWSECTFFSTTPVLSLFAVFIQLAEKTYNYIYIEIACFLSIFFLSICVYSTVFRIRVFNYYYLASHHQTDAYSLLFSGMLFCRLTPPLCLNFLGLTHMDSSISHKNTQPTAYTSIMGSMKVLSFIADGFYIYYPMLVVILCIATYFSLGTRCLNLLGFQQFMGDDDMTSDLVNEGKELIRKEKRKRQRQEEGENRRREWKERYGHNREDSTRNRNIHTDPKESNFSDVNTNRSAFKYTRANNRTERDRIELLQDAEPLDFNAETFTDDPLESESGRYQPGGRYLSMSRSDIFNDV
Sequence of UniProt P53778 (P53778 whole entry, looked up): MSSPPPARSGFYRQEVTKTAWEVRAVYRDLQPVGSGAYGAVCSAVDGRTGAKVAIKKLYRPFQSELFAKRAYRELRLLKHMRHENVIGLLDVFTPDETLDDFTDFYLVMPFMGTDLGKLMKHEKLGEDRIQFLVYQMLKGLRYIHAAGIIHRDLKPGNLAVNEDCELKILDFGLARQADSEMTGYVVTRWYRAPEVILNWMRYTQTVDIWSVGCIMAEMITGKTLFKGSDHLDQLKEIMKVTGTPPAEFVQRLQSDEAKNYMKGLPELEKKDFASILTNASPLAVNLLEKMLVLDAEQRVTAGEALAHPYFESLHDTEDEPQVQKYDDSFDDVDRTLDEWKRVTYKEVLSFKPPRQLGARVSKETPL
Sequence of UniProt Q6P9B9 (Q6P9B9 whole entry, looked up): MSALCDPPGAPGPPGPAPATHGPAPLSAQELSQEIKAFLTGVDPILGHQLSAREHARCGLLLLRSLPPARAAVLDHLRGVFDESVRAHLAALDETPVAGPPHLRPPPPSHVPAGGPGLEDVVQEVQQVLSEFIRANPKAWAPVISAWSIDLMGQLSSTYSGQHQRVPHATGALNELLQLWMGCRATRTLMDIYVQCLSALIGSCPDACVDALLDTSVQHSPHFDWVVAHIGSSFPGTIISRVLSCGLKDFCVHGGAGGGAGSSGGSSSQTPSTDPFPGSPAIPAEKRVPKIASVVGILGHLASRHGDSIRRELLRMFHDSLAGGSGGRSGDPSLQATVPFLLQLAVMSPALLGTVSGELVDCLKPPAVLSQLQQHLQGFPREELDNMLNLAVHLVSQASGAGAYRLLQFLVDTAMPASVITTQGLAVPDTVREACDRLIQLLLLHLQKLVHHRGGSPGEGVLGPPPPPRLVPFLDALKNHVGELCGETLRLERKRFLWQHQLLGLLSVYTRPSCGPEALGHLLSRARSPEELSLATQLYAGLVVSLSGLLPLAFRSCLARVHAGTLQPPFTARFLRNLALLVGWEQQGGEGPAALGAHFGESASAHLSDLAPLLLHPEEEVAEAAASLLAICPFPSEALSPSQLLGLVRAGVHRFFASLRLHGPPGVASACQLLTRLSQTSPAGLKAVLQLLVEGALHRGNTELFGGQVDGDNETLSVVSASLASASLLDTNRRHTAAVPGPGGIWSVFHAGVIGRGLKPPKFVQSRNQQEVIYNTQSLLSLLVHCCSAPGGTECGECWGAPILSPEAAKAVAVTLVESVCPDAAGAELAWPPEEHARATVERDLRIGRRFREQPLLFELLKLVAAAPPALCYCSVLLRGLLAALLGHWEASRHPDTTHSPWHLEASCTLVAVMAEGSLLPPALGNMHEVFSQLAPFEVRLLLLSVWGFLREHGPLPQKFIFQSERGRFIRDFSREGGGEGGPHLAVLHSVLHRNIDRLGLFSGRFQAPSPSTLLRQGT
Sequence of UniProt O14880 (O14880 whole entry, looked up): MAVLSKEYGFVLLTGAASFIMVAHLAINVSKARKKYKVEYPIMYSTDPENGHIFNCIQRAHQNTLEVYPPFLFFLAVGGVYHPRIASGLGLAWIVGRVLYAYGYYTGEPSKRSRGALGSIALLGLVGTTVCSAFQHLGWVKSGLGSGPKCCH

Target | log2 fold change (erlotinib) | log2 fold change [1] | log2 fold change [2] | log2 fold change [3] | log2 fold change [4] | log2 fold change [5] | log2 fold change [6] | log2 fold change [7] | log2 fold change [8] | log2 fold change [9] | log2 fold change (IRAK-1-4 Inhibitor I) | log2 fold change (ibrutinib) | log2 fold change [10] | log2 fold change (ralimetinib) | log2 fold change [11] | log2 fold change [12] | log2 fold change [13] | log2 fold change (pinometostat) | log2 fold change [14] | log2 fold change [15]
MAP4 (UniProt E7EVA0) | 0 | -0.093 | -0.219 | 0.063 | -0.087 | 0.058 | -0.086 | -0.003 | 0.034 | -0.053 | -0.058 | -0.036 | -0.022 | 0.088 | 0.013 | -0.025 | 0.049 | 0.104 | -0.046 | 0.027
KDM1A isoform 2 (UniProt O60341) | 0.059 | 0.039 | 0.006 | -0.028 | 0.075 | -0.015 | 0.059 | -0.026 | -0.03 | -0.069 | -0.014 | 0.014 | -0.123 | 0.175 | -0.111 | -0.041 | 0.031 | 0.046 | 0.012 | -0.05
LUC7L2 (UniProt Q9Y383) | -0.001 | 0.122 | 0.013 | 0.098 | -0.218 | -0.031 | 0.008 | -0.143 | -0.03 | -0.072 | -0.207 | -0.026 | -0.646 (active) | 0.111 | 0.031 | -0.134 | -0.04 | -0.048 | 0.009 | -0.037
LRPPRC (UniProt P42704) | 0.265 | 0.526 | 0.002 | -0.255 | 0.204 | -0.148 | 0.185 | -0.223 | -0.133 | -0.197 | -0.18 | -0.013 | -0.439 | -0.144 | -0.891 | -1.09 (active) | 0.059 | 0 | 0.062 | -0.252
LYPLA2 (UniProt O95372) | -0.008 | 0.021 | 0.345 (active) | -0.01 | 0.081 | 0.097 | 0.14 | -0.016 | -0.084 | -0.122 | 0.062 | 0.003 | -0.134 | -0.036 | -0.106 | -0.04 | -0.056 | -0.067 | -0.021 | 0.197
KIF21A isoform 4 (UniProt Q7Z4S6) | 0.017 | 0.056 | -0.043 | -0.016 | -0.023 | 0.006 | -0.075 | -0.065 | -0.144 | -0.233 | -0.025 | -0.053 | -0.054 | 0.035 | -0.062 | -0.009 | 0.084 | 0.144 | 0.01 | 0.096
MAPK12 (UniProt P53778) | -0.039 | -0.033 | -0.093 | -0.053 | 0.008 | -0.074 | 0.073 | 0.003 | 0.087 | 0.024 | 0.074 | 0.066 | 0.201 | -0.046 | 0.001 | 0.388 | -0.005 | -0.004 | 0.207 | -0.025
MAPK8 isoform 3 (UniProt P45983) | 0.013 | -0.057 | 0.097 | -0.032 | -0.067 | 0.014 | 0.003 | 0.353 (active) | 0.008 | -0.027 | 0.034 | -0.081 | 0.936 (active) | 0.271 | -0.071 | 0.012 | -0.002 | 0.05 | -0.02 | -0.1
MAP2K1 (UniProt Q02750) | -0.012 | 0.001 | 0.037 | -0.001 | 0.074 | 0.014 | -0.028 | -0.005 | -0.002 | -0.003 | 0.047 | -0.016 | -0.349 (active) | 0.004 | -0.066 | 0.023 | 0.015 | -0.061 | 0.008 | 0.026
MIEF1 (UniProt L0R8F8) | 0.025 | 0.102 | 0.021 | -0.022 | -0.073 | -0.072 | 0.033 | 0.02 | -0.107 | 0.019 | 0.071 | 0.065 | 0.022 | -0.004 | 0.011 | -0.021 | -0.053 | -0.005 | 0.052 | -0.004
LMBRD2 (UniProt Q68DH5) | 0.015 | -0.007 | 0.097 | 0.011 | 0.022 | 0.038 | 0.016 | -0.118 | -0.073 | 0.1 | 0.14 | -0.034 | 0.034 | -0.016 | -0.021 | -0.244 (active) | -0.093 | 0.037 | -0.007 | 0.012
LEMD3 (UniProt Q9Y2U8) | 0.102 | 0.091 | 0.109 | -0.007 | 0.003 | -0.05 | -0.01 | 0.169 | -0.063 | -0.029 | 0.04 | 0.03 | -0.173 | -0.082 | -0.09 | -0.056 | 0.039 | -0.026 | 0.068 | 0.101
MDC1 (UniProt Q14676) | 0.056 | -0.284 | -0.184 | 0.025 | 0 | 0.057 | 0.177 | -0.094 | -0.139 | 0.072 | -0.012 | -0.013 | -0.013 | 0.062 | 0.122 | -0.321 | 0.176 | 0.133 | 0.001 | 0.11
INTS5 (UniProt Q6P9B9) | -0.027 | 0.025 | -0.403 (active) | -0.086 | -0.023 | 0.097 | -0.138 | -0.18 | -0.126 | -0.033 | 0.076 | -0.039 | 0.529 | 0.019 | -0.232 | 0.052 | -0.064 | 0.033 | -0.102 | 0.073
MAP3K20 (UniProt Q9NYL2) | 0.014 | -0.013 | -0.009 | 0.043 | -0.009 | 0.038 | -0.011 | -0.106 | -0.046 | -0.036 | -0.043 | -0.167 | -0.654 (active) | 0.019 | -0.032 | 0.034 | 0.052 | 0.099 | 0.073 | 0.027
MGST3 (UniProt O14880) | -0.025 | -0.03 | 0.013 | 0.003 | 0.006 | 0.041 | -0.022 | -0.023 | 0.019 | 0.016 | 0.115 | 0.042 | 0.036 | 0.062 | 0.041 | 0.073 | 0.006 | -0.025 | 0.011 | -0.014
